The source of these data is the supplement of paper PMC6555819.

In this assay the test system is VDR:RXRa (NR concentration 270 nM, RXRa partner concentration 90 nM). Put plainly: PBM binding z-score (relative to random genomic background probes); higher = stronger binding; sequences stand for … in GC…GCGATTGACAGCGTAGAATGAAGG
As to the method:
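Protein-binding microarray (Agilent 4x180K custom design, double-stranded 60-nt probes: 5' GC cap, 34-nt variable region, 24-nt constant primer region; full probe sequence given). Purified or IVT nuclear receptor:RXRα heterodimers (3:1 NR:RXRα, mostly 270:90 nM) or homodimers were incubated for 1 h in PBS with 2% milk and no ligand, then detected with Alexa488 antibodies. Fluorescence from o1-orientation probes (~5 replicates averaged) was converted to z-scores against 500 random hg19 background probes. Variable regions are seed direct-repeat (DR0–DR5) sites, all their single-nucleotide variants and half-site ablations.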
With TCTGCTAGGACAGTTGGTCAGCTAACGAGCTGCC, the PBM binding z-score was -0.792.

Turning to AACTCTAGGTAAAGTTCAGTGAAAGATCGATAGA, the PBM binding z-score was 1.15.

TCTAGCAGGCCAGAGGGTCACTCTAGAGGTACGG yielded a PBM binding z-score of 0.978.

As for TCAGATAGGTAAACAGGTGAAAGTCCGTAAGTTA, the PBM binding z-score was 0.923.

With TTACCAAGGTGAGGGTCGTTGATCCCTCTGTAGA, the PBM binding z-score is 0.884.

Sequence ACTAGCAGGCTAAGGGTCACTCAAGATTAGTCCG showed a PBM binding z-score of 2.97.

With ATCTCTAGGTAACTAAGTTCAGTGAATGCCGAAC, the PBM binding z-score was found to be 4.26.

GCTCGGAGGACAAGGGCAGAGCTTTGTCCGTAGA: the PBM binding z-score was -0.692.

In turn, CCTTATGGGTCACTGACAGGTTATAGCATTTGGA came in with a PBM binding z-score of 2.89.

TCTTGTAGATCAGCAGGTTAAGAAAGCTGGCCAA: the PBM binding z-score came to 0.357.

Consider ATATGTAGGTTAGCTGGGGTCATTCATACTAGGC, for which the PBM binding z-score was determined as 6.21.

In the case of TGAATGAGGTTATAAGATCAGGAAACGTTGCAAA, the PBM binding z-score was determined as 1.01.

For the sequence CCTACTGGGCCATTCAGAGGTCATTTATCATATG, the PBM binding z-score worked out at 3.73.

Sequence GGAACGAGAGCAAGTTGATAGCAGAGTTTGATGG came in with a PBM binding z-score of -0.392.

Regarding GGAACGAGGGCAAGTTGAGAGCAGAGTTTGATGG, the PBM binding z-score is 0.881.

On to TTACCAAGGTGCAAGGTCGTTGATGCACGCCTTG, for which the PBM binding z-score is 1.92.

As for TAGCCTAGGTCAGCTCGGGCCAGTATACGCTATA, the PBM binding z-score was 0.763.

For the sequence CCTCGGAGGACAACAAGAGGTCAGAGCTGCCAGA, the PBM binding z-score came to 2.88.

As for GCATATAGGTAACACAAGGTGAAAGTCCGATTGT, the PBM binding z-score was 0.418.

Consider TCAGACAGGTGACGGTAACTCAGGTACGCAGTCG, for which the PBM binding z-score turned out to be 0.324.

Turning to TTACCAAGGTGAGCTGAGGTCGTTTATCCAACTC, the PBM binding z-score was 4.32.

With CCGAGTAGGTTATGGGGCTTTCAGGCAACGGTGA, the PBM binding z-score was -0.375.

TCTCGTAGATCAATAGAGGTTAAGAAAGTGCGCT came in with a PBM binding z-score of 1.68.

CGAACGAGGGCATGAGTTGGTAGCAAATGCCGAT had a PBM binding z-score of 0.602.

Regarding CCAGACAGGTGTGAAGGTAACTCAGCCTCGATTA, the PBM binding z-score is -0.322.

Turning to GCATTTAGGTAATACAAGGTGAAAGTCCGATTGT, the PBM binding z-score was determined as 0.176.

Turning to TCGTGTAGGTTAGTCGGGGCATTCAGCCAACATA, the PBM binding z-score was 2.72.

In turn, CGAACTAGGTCAAGGACAGTTAATCTCCGCACGC yielded a PBM binding z-score of 1.6.

Turning to TCTATTAGTGGATTAGGGCAACCGAAACAGCGGA, the PBM binding z-score worked out at 0.547.

For TCTTGTACATCAAAGGTTAAGAAAGCCGAAGCCT, the PBM binding z-score was determined as 1.55.

CCGTCTGGGGCAAGGTTACCATAACGCACAGCCA: the PBM binding z-score amounted to 0.236.

Regarding GCGCGGAGGACAAGGTCAGAGCTTTGTCCGTAGA, the PBM binding z-score came out at 1.4.

CAAACTAGGTCAACGGTCAAAGTCGAGCCAACCA returned a PBM binding z-score of 2.71.

For GCTAGTTGGTCAGTAAAAGGTCACACAACGGTCG, the PBM binding z-score turned out to be 4.19.

As to AGTCAAAGTTCACTAGGTAACGCAAGATTCAGCT, the PBM binding z-score was found to be 3.39.

Take CGTCAGAGTTCAAGGTAACGTAACAGAAAGCAGC: the PBM binding z-score was determined as 4.23.

AGAATGAGGTTATACGTCGATCAGGGAAGAAAGT returned a PBM binding z-score of 1.29.

TCTTGTAGATCAAGCAGGTTAAGACAGCCTGAGT: the PBM binding z-score was determined as 0.279.

The sequence TCAATTAGTTGAAGGGCAACCGACGAGTCCGTTT had a PBM binding z-score of 0.667.

CTACCAAGGTGAACAAGATCGTTGATTACTATTC came in with a PBM binding z-score of 1.31.
